A structure can be active in one record and inactive in another. Active and inactive are the calls of the source. Rule for the calls: active = hit-call score of the fitted dose curve at least 0.9, where 1 is the maximum; inactive = score below 0.9.
read-out: Phosphatase and tensin (PTEN), PTEN (gene 5728); assay: LTEA_HepaRG_PTEN: Life Technologies and Expression Analysis (LTEA) Assay for Phosphatase and tensin (PTEN) using HepaRG (AID 2283523); settings: mRNA level, 48 h; actives raise or lower the signal
Description: LTEA_HepaRG is a cell based, multiplexed-readout assay that uses HepaRG, a human liver cell line, with measurements taken at 48 hours after chemical dosing on a 96-well plate.LTEA_HepaRG_PTEN is one of 102 assay component(s) measured in the LTEA HepaRG cell culture assay. It is a marker of Cell proliferation, survival, death.Data from the assay component LTEA_HepaRG_PTEN was analyzed into 1 endpoint. This assay endpoint, LTEA_HepaRG_PTEN, was analyzed with bidirectional fitting relative to DMSO as the negative control and baseline of activity. Using a type of inducible reporter, measures of mRNA induction for gain or loss-of-signal activity can be used to understand regulation of transcription factor activity. To generalize the intended target to other relatable targets, this assay endpoint is annotated to the phosphatase intended target family, where the subfamily is dual-specific phosphatase.
A total of 1060 chemcials from the ToxCast library were tested in eight-point concentration-response experiments. Cell culture and cytotoxicity assays were conducted at Thermo Fisher Scientific's Custom Services facility (Madison, WI). A single lot of human HepaRG cells (Thermo Fisher Scientific, Frederick, MD) was used for the cell culture experiments. 96-well format collagen type I coated plates of human HepaRG cells were prepared using established methods. Briefly, cryopreserved HepaRG cells were thawed, plated at a density of approximately 100,000 cells/well in HepaRG Thaw, Plate, and General Purpose media (HPRG770, Thermo Fisher Scientific), and incubated for 48 hours. 0.5% DMSO was selected as vehicle control to balance the requisite need of DMSO in HepaRG cultures to maintain differentiation (for example, baseline metabolism, proportions of hepatocytes vs. cholangiocytes), while enabling further hepatic receptor pathway activation (for example, PXR and CAR) in response to chemical exposure. 48 hours after plating, the culture medium was replaced with HepaRG Serum-Free Incudtion Media. Cells were exposed to each test chemical in duplicate and maintained in CO2 incubators for another 48 hours. Chemical plates were thawed to room temperature and 200x concentrations of treatment groups were prepared. 8-point conentration-reponse curves were made with the highest exposure at 100 uM, followed by half-log dilutions, all in 0.5% DMSO. Each test plate contained variouse controls, induction positive controls (1mM phenobarbital), cytotoxicity positive controls ([…] aflatoxin B1), vehicle controls (0.5% DMSO), and total lysis controls (0.5% DMSO). Cell morphology images were taken using an Essen IncuCyte FLR automated microscope, with six 96-well plates imaged in about 24 minutes. Images were captured and exported and JPEG files. Spent culture media was transfered to black-well plates for the LDH assay, and remaining media was sorted at -80 C for later use. Cells were treated with RLT buffer and frozen until shipped for gene expression analysis. Total RNA was isolated from the cell suspension in 75 uL of Buffer RLT (Qiagen, Germantown, MD 20874) by Quintiles/Expression Analysis (Durham, NC) using a custom isolation procedure. Total RNA from each plate well was transferred to a preamplification plate. Fluidigm's 96.96 Dynamic ArrayTM (Fluidigm, Amsterdam, the Netherlands) technology was used for gene expression analyses by quantitative reverse transcription polymerase chain reaction (qRT-PCR, performed by Quintiles/Expression Analysis, Durham, NC)89. Standard TaqManTM Assays (Applied Biosystems/ThermoFisher Scientific, Foster City, CA) were used to assess the expression of 93 genes selected based on their selectivity and sensitivity to important hepatic receptors known to be modulated by environmental chemicals; importance in human hepatocyte functionality; and hepatotoxicity. […]

| Structure (SMILES) | outcome | AC50 |
| --- | --- | --- |
| O=C(O)C(F)(F)C(F)(F)C(F)(F)C(F)(F)C(F)(F)C(F)(F)C(F)(F)F | inactive | – |
| CNC(=O)CSP(=S)(OC)OC | inactive | – |
| CCOC1Oc2ccc(OS(C)(=O)=O)cc2C1(C)C (stereo not given) | inactive | – |
| CNC(=O)Oc1ccccc1OC(C)C | inactive | – |
| CC(C)(C)C(O)/C(=C\c1ccc(Cl)cc1Cl)n1cncn1 (stereo not given) | – | 79.1 µM (active) |
| Oc1cc(Cl)ccc1Oc1ccc(Cl)cc1Cl | inactive | – |
| O=S(=O)(O)C(F)(F)C(F)(F)C(F)(F)C(F)(F)C(F)(F)C(F)(F)C(F)(F)C(F)(F)F | inactive | – |
| CC1(c2ccc(Oc3ccccc3)cc2)OC(=O)N(Nc2ccccc2)C1=O (stereo not given) | inactive | – |
| CCCN(CCC)c1c([N+](=O)[O-])cc(C(F)(F)F)cc1[N+](=O)[O-] | inactive | – |
| O=C(Nc1ccccc1)Nc1cnns1 | inactive | – |
| CCN(CC)C(=O)SCc1ccc(Cl)cc1 | inactive | – |
| C#CCN1C(=O)COc2cc(F)c(N3C(=O)C4=C(CCCC4)C3=O)cc21 | inactive | – |
| CC(C)N(C(=O)COc1nnc(C(F)(F)F)s1)c1ccc(F)cc1 | inactive | – |
| COc1nn(CSP(=S)(OC)OC)c(=O)s1 | inactive | – |
| CNC(=O)Oc1cccc(N=CN(C)C)c1 | inactive | – |
| CCC(C)Nc1c([N+](=O)[O-])cc(C(C)(C)C)cc1[N+](=O)[O-] (stereo not given) | inactive | – |
| COP(=O)(OC)OC=C(Cl)Cl | inactive | – |
| CC(C)(C)C(O)C(Oc1ccc(Cl)cc1)n1cncn1 (stereo not given) | inactive | – |
| CCC(C)(C)C(=O)OC1=C(c2ccc(Cl)cc2Cl)C(=O)OC12CCCCC2 | inactive | – |
| COP(=S)(OC)Oc1ccc(SC)c(C)c1 | inactive | – |

| Structure (SMILES) | outcome | AC50 |
| --- | --- | --- |
| Oc1ccc(Cl)cc1Cc1ccccc1 | inactive | 86 µM (active) |
| O=S1OCC2C(CO1)C1(Cl)C(Cl)=C(Cl)C2(Cl)C1(Cl)Cl (stereo not given) | inactive | – |
| N#Cc1c(Cl)c(Cl)c(Cl)c(C#N)c1Cl | – | 68.7 µM (active) |
| OCCOc1ccccc1 | inactive | – |
| CC[C@H](C)[C@H]1O[C@]2(C=C[C@@H]1C)C[C@@H]1C[C@@H](C/C=C(\C)[C@@H](O[C@H]3C[C@H](OC)[C@@H](O[C@H]4C[C@H](OC)[C@@H](O)[C@H](C)O4)[C@H](C)O3)[C@@H](C)/C=C/C=C3\CO[C@@H]4[C@H](O)C(C)=C[C@@H](C(=O)O1)[C@]34O)O2 (tested in a mixture with another compound) | – | 54.5 µM (active) |
| COP(=S)(OC)Oc1ccc([N+](=O)[O-])cc1 | inactive | – |
| O=C(O)COc1ccc(Cl)cc1Cl | inactive | – |
| O=C1c2ccccc2C(=O)N1SC(Cl)(Cl)Cl | inactive | – |
| CCc1ccc(C(=O)NN(C(=O)c2cc(C)cc(C)c2)C(C)(C)C)cc1 | inactive | – |
| C[C@H]1[C@H](c2ccc(Cl)cc2)SC(=O)N1C(=O)NC1CCCCC1 | inactive | – |
| CCOCN(C(=O)CCl)c1c(C)cccc1CC | inactive | – |
| O=[N+]([O-])c1c(Cl)c(Cl)c(Cl)c(Cl)c1Cl | inactive | – |
| CCC(C)(NC(=O)c1cc(Cl)c(C)c(Cl)c1)C(=O)CCl (stereo not given) | – | 90.8 µM (active) |
| Clc1ccccc1-c1nnc(-c2ccccc2Cl)nn1 | inactive | – |
| N#CN | inactive | – |
| CCCN(CCOc1c(Cl)cc(Cl)cc1Cl)C(=O)n1ccnc1 | – | 79.1 µM (active) |
| CC(C)OC(=O)Nc1cccc(Cl)c1 | inactive | – |
| O=[N+]([O-])/N=C1\NCCN1Cc1ccc(Cl)nc1 | inactive | – |
| ClC1C(Cl)C(Cl)C(Cl)C(Cl)C1Cl (stereo not given) | inactive | – |
